Hits are enriched below; roughly 22% of the tested compounds scored in any of these assays.
Pf growth 48h – inhibits P. falciparum growth in the first generation, 48 h; P. falciparum luciferase growth in erythrocytes, 48 h; Potency, µM (doses to about 28.7 µM), actives largely listed as inhibitors; 310,000 compounds, 5.9% hits; AID 504832
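Luciferase-expressing P. falciparum in infected erythrocytes (2% hematocrit, 0.1% parasitemia final) in RPMI 1640/0.5% Albumax were exposed to compound for 48 hours at 37 C, 5% CO2; growth read as luminescence.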
Cycloheximide cs – counter-screen for Shiga toxin inhibitors: cycloheximide protein synthesis inhibition | cell reporter, cycloheximide protein synthesis inhibition counterscreen | max response, % | 300,000 compounds, 12% hits | AID 2314; in the data active = max response mostly above about 13%, no sharp cut-off; inactive = mostly below about 14%; also: read at 38.3 µM for the half of the compounds with a filed dose
Pf growth 96h – inhibits malaria parasite growth, 96 h; P. falciparum luciferase reporter growth, 96 h; 320,000 compounds, 6.9% hits; Potency, µM (top dose mostly 28.7 µM), actives largely listed as inhibitors; AID 504834
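Readout is luminescence from an integrated firefly luciferase in P. falciparum. Red cells, 2% hematocrit and 0.05% parasitemia final, were cultured with compound through two parasite generations (96 hours) at 37 C, 5% CO2.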
Shiga inhibitor – inhibitors of Shiga toxin in Vero cells | inhibition, % at 38.7 µM | 290,000 compounds, 9.2% hits | Vero cells, Shiga toxin protein synthesis inhibition reporter; in the data active = inhibition mostly above about 28%, no sharp cut-off; inactive = mostly below about 43%
LmPK inhibitor – LmPK (Leishmania mexicana) enzyme inhibition; purified LmPK, Kinase-Glo ATP luminescence, 1 h; 290,000 compounds, 0.37% hits; Q27686; Potency, µM (titrated, usually from 57.5 µM), hits mostly inhibitors
Target sequence (Q27686 whole entry, looked up): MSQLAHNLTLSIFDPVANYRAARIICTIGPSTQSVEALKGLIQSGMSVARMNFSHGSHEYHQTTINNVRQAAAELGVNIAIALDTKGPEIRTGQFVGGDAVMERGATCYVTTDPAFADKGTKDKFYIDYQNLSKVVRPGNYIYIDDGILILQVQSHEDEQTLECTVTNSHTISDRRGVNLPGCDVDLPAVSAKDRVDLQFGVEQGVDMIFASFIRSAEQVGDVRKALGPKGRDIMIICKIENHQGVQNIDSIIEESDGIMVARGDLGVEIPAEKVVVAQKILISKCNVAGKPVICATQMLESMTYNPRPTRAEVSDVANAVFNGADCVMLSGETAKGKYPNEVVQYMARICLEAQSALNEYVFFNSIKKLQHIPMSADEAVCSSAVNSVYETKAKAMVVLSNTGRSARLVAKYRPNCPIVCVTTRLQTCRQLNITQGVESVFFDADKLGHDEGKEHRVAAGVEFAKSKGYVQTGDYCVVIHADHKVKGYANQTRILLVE
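In 50 mM imidazole pH 7.2 with 7 mM MgCl2, LmPK (0.1 nM) turned over PEP (0.5 mM) and ADP (0.1 mM) for 1 h at room temperature. Luciferase read-out of ATP.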
Large screens that a line does not name were inactive. Unless noted, calls follow the shape of the dose curve; as a rule, active = well fitted inhibition curve with a large enough effect; inconclusive = small, poorly fitted or top-dose-only effect, or another doubt; inactive = no such curve, though single readings can be large or run the other way.

COc1cccc(NC(=O)C(=O)NCCC2CCCCN2S(=O)(=O)c2cccs2)c1 (configuration not stated)	none (no result: Cycloheximide cs, Shiga inhibitor, LmPK inhibitor)
Cc1ccsc1/C=C/c1ccc2ccccc2n1	Cycloheximide cs 28, Shiga inhibitor 67, LmPK inhibitor inconclusive
CCOc1ccccc1N1CC(C(=O)Nc2cc(Cl)ccc2-n2cncn2)CC1=O (configuration not stated)	none (no result: Cycloheximide cs, Shiga inhibitor, LmPK inhibitor)
COc1ccc(C(=O)CCC(=O)N2CCN(c3ccc(C)cc3)C(C)C2)cc1 (configuration not stated)	Pf growth 96h 9.28µM
O=C(Cc1ccccc1)NC(c1ccco1)c1c(O)ccc2ccccc12 (configuration not stated)	Pf growth 48h inconclusive
O=C(OCc1nnc(-c2ccccc2)o1)c1cc(=O)c2ccccc2o1	Cycloheximide cs 26
CN(Cc1c(F)cccc1Cl)C(=O)CNC(=O)c1sc2ccccc2c1Cl	none (no result: Cycloheximide cs, Shiga inhibitor, LmPK inhibitor)
O=C(CCc1ccccc1)N=C1SC2CS(=O)(=O)CC2N1Cc1ccccc1 (configuration not stated)	Pf growth 48h inconclusive
O=C(NCC(=O)N(c1cccnc1)C(C(=O)NC1CCCC1)c1ccccc1F)c1ccco1 (configuration not stated)	none
CN1CCN(Cc2cc(=O)oc3ccc(Cl)cc23)CC1	Pf growth 96h 13.1µM
Cc1c([N+](=O)[O-])cc(C(=O)Nc2ccc3ncccc3c2)cc1[N+](=O)[O-]	Pf growth 48h inconclusive (no result: Shiga inhibitor)
N#Cc1cccc(NC(=O)CSc2nnc(C3CC3)n2C2CC2)c1	none (no result: Cycloheximide cs, Shiga inhibitor, LmPK inhibitor)
COc1ccc(CC(=O)Nc2ccc(C#N)c(Cl)c2)cc1S(=O)(=O)N1CCOCC1	Pf growth 96h inconclusive
CC1CCCCC1NC(=O)C1CCN(c2c3c(nc4ncnn24)CCC3)CC1 (configuration not stated)	Pf growth 48h 9.28µM
Cc1cc(C)cc(N/C(N)=N/c2nc(C)cc(C)n2)c1	Pf growth 48h 13µM, Pf growth 96h 4.1µM
Cc1ccc(/C=C/C(=O)Nc2ccc(N(C)C)cc2)o1	Cycloheximide cs 38, Shiga inhibitor 85
O=C(N/N=C/c1ccsc1)c1cc2ccccc2o1	Cycloheximide cs 62, Shiga inhibitor 41
C=C1C(n2cnc3c(=O)[nH]c(N)nc32)C[C@H](O)[C@H]1CO (some centres not stated)	Pf growth 48h inconclusive, Pf growth 96h 6µM (no result: Cycloheximide cs, Shiga inhibitor, LmPK inhibitor)
Cc1ccc(C(=O)CSc2nsc(C)c2C#N)cc1	Cycloheximide cs 30, Shiga inhibitor active
Cc1cc(C)c2oc(C(=O)Nc3ccc(S(=O)(=O)Nc4nccs4)cc3)cc(=O)c2c1	Pf growth 48h inconclusive, Pf growth 96h inconclusive
CC1CCN(C(=O)c2cc3ccccc3c(=O)o2)CC1	Shiga inhibitor 44
CS(=O)(=O)c1sc(C(=O)NC(=O)Nc2cccc(C(F)(F)F)c2)c2c1C=CCC2	Pf growth 48h 2.33µM
CC[C@H](C)C(N)c1cn([C@@H](CC(N)=O)C(=O)N2CCNCC2)nn1 (some centres not stated)	none (no result: Cycloheximide cs, Shiga inhibitor, LmPK inhibitor)
O=C(CCSc1ccccc1)Nc1nccs1	Cycloheximide cs 19.1 (no result: Pf growth 96h)
C/C(=N\NC(=O)CSc1nc(C)[nH]c1[N+](=O)[O-])c1ccc(F)cc1	Pf growth 96h inconclusive
CCOc1cccc(C2/C(=C(/O)c3ccc4c(c3)CC(C)O4)C(=O)C(=O)N2CCCn2ccnc2)c1 (configuration not stated)	none
CSCc1c(C(=O)Nc2ccccc2N2CCOCC2)oc2ccccc12	Pf growth 48h 11.7µM (no result: Cycloheximide cs, Shiga inhibitor, LmPK inhibitor)
O=C(CNC(=O)OCc1ccccc1)NC1CCCCCC1	none
O=C(CCn1c(=O)sc2ccccc21)Nc1nccs1	Cycloheximide cs 33.0 (no result: Pf growth 48h)
S=C(NCCc1cccc(Cl)c1)NC1CCCCC1	Cycloheximide cs 59, Shiga inhibitor 77
COc1cc(SC)ccc1C(=O)NCCOc1ccc(Cl)cc1	Pf growth 48h inconclusive
CC(C)c1c(C(=O)N/N=C/c2cccc(OCc3ccccc3)c2)nnn1-c1nonc1N	Pf growth 96h inconclusive
O=C(NCCc1ccc(Cl)cc1)c1ccc2nc(N3CCOCC3)sc2c1	Pf growth 96h inconclusive
O=C(Nc1cccc(S(=O)(=O)N2CCCC2)c1)c1cc(-c2ccccn2)nc2ccccc12	Pf growth 48h 12µM, Pf growth 96h inconclusive
O=C(Nc1nc2ccccc2n1CCN1CCOCC1)c1ccccc1	Cycloheximide cs 10.1
COC(=O)c1sc(-c2ccc(C(C)(C)C)cc2)cc1NC(=O)c1ccccc1C(=O)O	Cycloheximide cs 44, Shiga inhibitor 84
CCOc1ccc(N2C(=O)C3C(c4ccc(O)cc4)NC(CCSC)(C(=O)OC)C3C2=O)cc1 (configuration not stated)	Pf growth 96h inconclusive
Cc1cc(C)cc(N(C(=O)c2ccccn2)C(C(=O)NC2CCCCC2)c2cccs2)c1 (configuration not stated)	Pf growth 48h inconclusive, Pf growth 96h inconclusive
N=c1ncn(CC(O)CO)c2nc(N3CCOCC3)[nH]c12 (configuration not stated)	none (no result: Pf growth 48h)
COc1cc(C(=O)Nc2nccs2)ccc1OCc1c(C)noc1C	Pf growth 48h inconclusive
O=C(Nc1ccccc1N1CCOCC1)C1Cc2ccccc2CN1C(=O)c1ccco1 (configuration not stated)	Pf growth 48h 10µM (no result: Pf growth 96h)
NC(=O)c1cc(NC(=O)CCNS(=O)(=O)c2cccc(C(F)(F)F)c2)cc(C(N)=O)c1	none
CCOc1ccc(C(=O)Nc2ccc(S(=O)(=O)N3C[C@@H]4C[C@@H](C3)c3cccc(=O)n3C4)cc2)cc1	Pf growth 48h inconclusive, Pf growth 96h 2.9µM (no result: Cycloheximide cs, Shiga inhibitor, LmPK inhibitor)
O=S(=O)(c1cccc(F)c1)N1CCN(C(=S)NCC2CCCO2)CC1 (configuration not stated)	Pf growth 48h inconclusive, Pf growth 96h inconclusive
CCCCOC(=O)Nc1ccc(C(C)C)cc1	Cycloheximide cs 40, Shiga inhibitor 86
CCC/C=N/Nc1nnc(Cc2ccc(OC)c(OC)c2)c(=O)[nH]1	none
C/C(=N\Nc1ccc(C(=O)O)cc1)c1ccc(Br)cc1	Cycloheximide cs 21.2, Shiga inhibitor 42.4
CCOc1cc2[nH]c(=S)n(Cc3ccc(C(=O)NCCN(CC)CC)cc3)c(=O)c2cc1OCC	Pf growth 48h 2.6µM
Cc1ccc(CC(=O)Nc2cccc(C)n2)cc1	Cycloheximide cs 33, Shiga inhibitor 69
COc1ccc(NC(=O)CN(C)C(=O)/C=C/c2ccc(S(=O)(=O)N3CCCCCC3)cc2)cc1	Pf growth 48h 12µM (no result: Cycloheximide cs, Shiga inhibitor, LmPK inhibitor)
Cc1ccc(/C=N/Nc2cccc3cccnc23)c(O)c1	Cycloheximide cs 28
CSc1ccc(/C=C/C(=O)N2CCCN(C)CC2)cc1	Cycloheximide cs 23.2, Shiga inhibitor 52.5
CCC(=O)N1CCc2cc(S(=O)(=O)NCCC(=O)Nc3ccccc3C)ccc21	Pf growth 48h inconclusive, Pf growth 96h 12µM

Screens deposited in PubChem by National Center for Advancing Translational Sciences (NCATS).
